Results: the supplement of paper PMC6555819

How the values were obtained:
Assay in all cases: PBM binding z-score (relative to random genomic background probes); higher = stronger binding; sequences stand for … in GC…GCGATTGACAGCGTAGAATGAAGG
[1] = tested on: FXR:RXRa (NR concentration 270 nM, RXRa partner concentration 90 nM)
Outline: (§1)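 On custom Agilent 4×180K arrays, double-stranded probes with 34-nt variable regions carried direct-repeat seeds, single-nucleotide variants, half-site ablations or random human genomic background. Ligand-free nuclear receptor dimers were applied for 1 h, and binding was read with antibodies against each partner (one per run). Binding z-scores come from regression-normalized fluorescence, with the random background probes as reference.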

[2] = tested on: LXRa:RXRa (NR concentration 270 nM, RXRa partner concentration 90 nM)
Outline: as §1

[3] = tested on: LXRa homodimer (NR concentration 270 nM)
Outline: as §1

[4] = tested on: LXRb:RXRa (NR concentration 270 nM, RXRa partner concentration 90 nM)
Outline: as §1

[5] = tested on: LXRb homodimer (NR concentration 270 nM)
Outline: as §1

[6] = tested on: PPARa:RXRa (NR concentration 270 nM, RXRa partner concentration 90 nM)
Outline: as §1

[7] = tested on: PPARg:RXRa (NR concentration 180 nM, RXRa partner concentration 90 nM)
Outline: as §1

[8] = tested on: PPARg:RXRa 270nM:90nM, anti-RXR (NR concentration 270 nM, RXRa partner concentration 90 nM)
Outline: as §1

[9] = tested on: PPARg:RXRa 30nM:10nM, anti-RXR (NR concentration 30 nM, RXRa partner concentration 10 nM)
Outline: as §1

[10] = tested on: PPARg:RXRa 90nM:30nM, anti-RXR (NR concentration 90 nM, RXRa partner concentration 30 nM)
Outline: as §1

Row | Sequence | PBM binding z-score [1] | PBM binding z-score [2] | PBM binding z-score [3] | PBM binding z-score [4] | PBM binding z-score [5] | PBM binding z-score [6] | PBM binding z-score [7] | PBM binding z-score [8] | PBM binding z-score [9] | PBM binding z-score [10]
1 | ATATGTAGGTTAGGGTCATCCAGAAAGTAGGGAA | 5.11 | 4.21 | 1.16 | 4.31 | 1.44 | 5.62 | 8.03 | 6.66 | 4.94 | 6.67
2 | CAGCCTAGTTCAGGGCCAGTATAGGAGGAACGTT | 0.0528 | -0.124 | -0.0841 | -0.218 | -0.532 | -0.241 | -0.041 | -0.6 | -0.567 | -0.509
3 | ATCGAACGGTCGACGAGGTGAGTATACACCGTTT | -0.18 | -0.425 | -0.327 | -0.336 | -0.463 | -0.0739 | 0.937 | -0.158 | -0.0439 | -0.375
4 | TGGCCTAGGTCATGCGGGCCAGTATAGTGTCGGC | 3.58 | 2.57 | -0.464 | 1.2 | -1.55 | 3.28 | 1.7 | 2.2 | 0.139 | 0.89
5 | CGAACTAGGTCAAAGCACAGTGAAAGGCGACGTA | 3.1 | 2.6 | -0.247 | 1.56 | -0.247 | 5.18 | 8.01 | 6.88 | 5.18 | 7.17
6 | CCTTACGGGCCACGAGGTTATAGCACGACGAGCG | 0.333 | 0.406 | -0.158 | 0.202 | -0.806 | 1.44 | 1.29 | 0.67 | -0.315 | 0.471
7 | GCTAGTAGGTCAGTAAAAGGTCACACACCGGTCG | 4.98 | 5.45 | 5.31 | 5.01 | 1.21 | 5.55 | 7.3 | 6.72 | 4.43 | 6.42
8 | CGAACTAGGTCACCATGACAGTGAAGAGGTTGGA | 3.62 | 1.88 | -0.254 | 1.49 | 0.0449 | 4.95 | 8.32 | 6.55 | 4.64 | 6.23
9 | CCTACTGGGCCAAAAATGTCATTGATGCCGATAA | -0.451 | -0.771 | -0.332 | -0.343 | -0.655 | 0.13 | 0.537 | 0.911 | -0.0652 | 0.391
10 | CCTTACGGGTCACTCCAGGTTCTAGCATCGGAGT | 4.8 | 4.87 | 0.141 | 2.7 | -0.137 | 4.28 | 2.96 | 3.49 | 0.999 | 2.15
11 | GGAACGAGGGCAAAGGTGATAGCATCTGTCGACG | 2.08 | 1.64 | -0.402 | 1.23 | -0.651 | 4.97 | 9.32 | 8.6 | 7.51 | 9.41
12 | CGAACTAGGTCACCAGGATAGTGAAGAGGTTGGA | 4.03 | 2.47 | 0.115 | 1.87 | -0.103 | 5.37 | 8.87 | 6.98 | 4.74 | 6.8
13 | CGTCCAAGGTCAGATAGGTCAGTGAATGCCGAGT | 5.44 | 3.81 | 1.77 | 3.45 | 0.397 | 4.33 | 2.66 | 3.09 | 0.662 | 1.9
14 | AGTCAAAATTCACTAGGTAACGTAAGATTCAGCT | 0.492 | 0.568 | 0.177 | 0.0874 | 0.267 | 0.989 | 0.791 | 0.81 | 0.61 | 1.03
15 | TCTAGTTGGTCGCGGAGGTCACACACGACGGGTA | 2.99 | 3.17 | 2.21 | 2.94 | 0.671 | 3.61 | 2.02 | 3.04 | 2.94 | 2.83
16 | CCTTCTGGGCCATTCAGAGGTCATTGATCATATG | 2.86 | 4.26 | 6.84 | 3.99 | 0.742 | 4.02 | 1.85 | 2.79 | 0.927 | 2.05
17 | GCTGCTAGGTCAGGTTGGTCAACTAACGGGTACG | 1.14 | 0.685 | -0.134 | 0.695 | -0.424 | 1.46 | 0.577 | 0.833 | -0.708 | 0.0771
18 | GCTAGTGGGTCAGTAAAAGGTCACACACCGGTCG | 4.47 | 4.77 | 4.65 | 4.61 | 0.38 | 5.24 | 6.44 | 5.98 | 3.57 | 5.34
19 | CGAACTAGGGCAAAGGACAGTGAAAGGCGACGTA | -0.161 | -0.272 | -0.336 | -0.481 | -1.45 | 3.45 | 9.04 | 7.51 | 8.13 | 8.74
20 | CGAACTACGTCAAAGGACAGTGAAAGGCGACGTA | -0.5 | -0.431 | -0.3 | -0.675 | -0.597 | 0.0872 | 1.15 | 1.53 | 0.179 | 1.25
21 | TAGCCAAGGTCATTCAGGGGCCAGTATAGAAAGC | 7.35 | 5.84 | 1.66 | 4.6 | 2.35 | 5.19 | 4.6 | 4.81 | 1.47 | 3.17
22 | CGAACTAGGTGAAAGGACAGTGAAAGGCGACGTA | -0.276 | -0.418 | -0.4 | -0.115 | -0.863 | 4.46 | 8.84 | 7.7 | 6.77 | 8.31
23 | CAAACTAGGTCACCGGGAGGTCAAAGTCCGCATG | 6.46 | 6.26 | 6.39 | 5.87 | 1.73 | 6.17 | 9.53 | 8 | 6.05 | 8.25
24 | CCGACTGGGCCATTCAGAGGTCATTGATCATATG | 2.92 | 4.38 | 6.59 | 3.54 | -0.323 | 3.44 | 1.4 | 2.29 | 0.268 | 1.42
25 | CCTAGTTGGTCAGGAGGTCACAAACCGGATATGA | 3.32 | 2.85 | 1.66 | 3.16 | 0.659 | 3.98 | 3.09 | 3.7 | 1.19 | 2.73
